DRD3 antagonist: D3 dopamine receptor (human) antagonism | 2.5% of 360,000 active | D3R cells, DiscoveRx beta-arrestin luminescence, antagonist mode; active compounds read low | P35462 | max response, negative = inhibition, % | AID 652054; in the data active = max response below about -50%; inconclusive = no clear call, values can overlap the other calls; note: % is set by controls: 0 for no effect and ±100 for the full control effect
Target sequence (P35462 whole entry, looked up): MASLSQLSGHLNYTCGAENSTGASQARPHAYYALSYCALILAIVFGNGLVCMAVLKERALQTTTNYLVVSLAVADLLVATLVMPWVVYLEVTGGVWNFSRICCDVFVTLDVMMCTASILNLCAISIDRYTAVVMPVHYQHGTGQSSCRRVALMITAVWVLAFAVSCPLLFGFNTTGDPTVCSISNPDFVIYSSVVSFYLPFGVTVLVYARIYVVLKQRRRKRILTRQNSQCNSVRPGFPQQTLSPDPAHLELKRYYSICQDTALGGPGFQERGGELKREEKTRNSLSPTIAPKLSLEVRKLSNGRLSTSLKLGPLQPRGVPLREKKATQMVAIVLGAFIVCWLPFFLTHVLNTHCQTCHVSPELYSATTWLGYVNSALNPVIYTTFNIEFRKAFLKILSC
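Cells expressing the human receptor were seeded at 1500 cells/well, incubated overnight at 37 degrees C in 5% CO2, then exposed to library compounds with dopamine controls for 90 minutes at 37 degrees C before luminescent detection.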
DT40 TDP1 no CPT: qHTS for Inhibitors of human tyrosyl-DNA phosphodiesterase 1 (TDP1): qHTS in cells in absence of CPT | DT40 Tdp1-/- hTDP1 cells, no CPT, ATP luminescence, 48 h | Potency, µM (doses to about 46.2 µM), inactives show top-dose activity change, negative = growth inhibition, usual class: inhibitors | 15% of 420,000 active; note: potency is the fitted concentration of half-maximal effect; % is set by controls: 0 for no effect and ±100 for the full control effect; nearly all actives have a fitted effect of over 55% in size
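Stably hTDP1-transfected Tdp1-null chicken DT40 cells were treated with library compounds minus camptothecin and grown for at least 48 hr at 37 °C, after which cellular ATP was quantified by luminescence.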
IL-1B inflam inh: blocks inflammasome-driven IL-1 beta release. THP-1 LPS/ATP IL-1B secretion, AlphaLISA, 16 h; active compounds read low. activity change, % at 57.5 µM. 4.7% of 360,000 active; in the data active = activity change below about -50%; inconclusive = mostly about -30% to -49%; note: % is set by controls: 0 for no effect and ±100 for the full control effect
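THP-1 cells pretreated 1 hr with compounds (up to 57.5 uM final), then stimulated with LPS (250 ng/mL final) plus ATP (1.25 mM final); secreted IL-1B measured by AlphaLISA after 16 hr, decreased signal indicating inhibition.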
ClpP mod: qHTS Assay for Activators of ClpP | AID 651965, 2013 | purified B. subtilis ClpP, FRET peptide cleavage, 20 min | Potency, µM (highest dose often 57.5 µM), without a hit: at the top dose activity change, negative = active | 1.9% of 340,000 active | ATP-dependent Clp protease proteolytic subunit (Bacillus subtilis (strain 168)), P80244; active = well fitted falling curve with a large enough effect; inconclusive = small, poorly fitted or top-dose-only effect; inactive = no such curve, though single readings can be large or run the other way; note: potency is the fitted concentration of half-maximal effect; the source files actives as falling curves though it sought activators and does not explain the sign; nearly all actives have a fitted effect of over 65% in size
Target sequence (P80244 whole entry, looked up): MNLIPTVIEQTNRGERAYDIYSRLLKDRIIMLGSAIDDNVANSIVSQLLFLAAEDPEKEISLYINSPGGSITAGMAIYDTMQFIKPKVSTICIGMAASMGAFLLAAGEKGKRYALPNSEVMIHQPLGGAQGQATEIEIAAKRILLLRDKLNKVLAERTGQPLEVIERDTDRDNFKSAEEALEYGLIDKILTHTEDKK
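Buffer: 100 mM Tris/HCl pH8, 100 mM KCl, 0.05% low protease BSA, 2.5% glycerol, 0.01% Tween-20. ClpP 10 microg/mL final; 20 min RT; delta FRET normalized to ADEP and DMSO controls.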
DRD3 agonist: D3 dopamine receptor (human) agonism | P35462 | D3R DiscoveRx beta-arrestin cells, luminescence, 90 min | max activation, % | 0.58% of 410,000 active | AID 652048; in the data active = max activation above about 30%; note: 0% is about no effect
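Agonist mode: compounds and dopamine controls were applied to plated cells for 90 min at 37 degrees C after an overnight attachment at 1500 cells/well. Luminescent read-out followed 30 - 60 minutes at room temperature with DiscoveRx detection reagent.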
TDP1 cell CPT: growth inhibition of DT40 Tdp1-/-;hTDP1 cells with camptothecin (screen for TDP1 inhibitors). chicken DT40 Tdp1-/-;hTDP1 cells + 20 nM CPT, ATP luminescence, 48 h. Potency, µM (series often up to 46.2 µM), for inactives: top-dose activity change, negative = growth inhibition, actives largely listed as inhibitors. 12% of 420,000 active; note: potency is the fitted concentration of half-maximal effect; % is set by controls: 0 for no effect and ±100 for the full control effect; nearly all actives have a fitted effect of over 55% in size
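Chicken DT40 Tdp1-/- cells complemented with human TDP1, 400 cells/well, exposed to compounds plus 20 nM camptothecin for at least 48 h at 37 C; viability read as ATP content by CellTiter-Glo luminescence.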
Starred values were filed as active, the others as inactive. The list is not random: actives were taken first. Their share in the collection is about 21%. Unless noted, calls come from the whole dose curve; as a rule, active = well fitted inhibition curve with a large enough effect; inconclusive = small, poorly fitted or top-dose-only effect; inactive = flat fitted curve, though single readings scatter.

For CC(=O)Nc1nnc(CSCc2ccccc2F)s1 the results were DRD3 antagonist inconclusive, DT40 TDP1 no CPT -26%, IL-1B inflam inh 13, DRD3 agonist -18 and TDP1 cell CPT -22%.
For Cn1c(=O)c2c(-c3ccccc3)n(Cc3cccnc3)cc2n(C)c1=O the results were DRD3 antagonist 24, DT40 TDP1 no CPT 8%, IL-1B inflam inh 30, ClpP mod -9%, DRD3 agonist 7 and TDP1 cell CPT -5%.
Screening COc1ccc(C(=O)/C=C/Nc2ccc(S(=O)(=O)Nc3cccc(C(C)=O)c3)cc2)cc1 returned DRD3 antagonist 20, DT40 TDP1 no CPT 23µM*, IL-1B inflam inh -8, ClpP mod inconclusive, DRD3 agonist 17 and TDP1 cell CPT inconclusive.
For Cc1csc2nc(COC(=O)c3ccc(NC(=O)C(C)C)cc3)cc(=O)n12 the results were DT40 TDP1 no CPT 26µM*, ClpP mod -1%, DRD3 agonist -16 and TDP1 cell CPT 18µM*.
`Nc1nc(NCCOCCO)nc(N2CCCCCC2)c1[N+](=O)[O-]` gave DRD3 antagonist -6, DT40 TDP1 no CPT -18%, IL-1B inflam inh 10, DRD3 agonist 16 and TDP1 cell CPT -1%.
CC(C)C(=O)Nc1nc(-c2ccc3c(c2)CCN3C(=O)C2CC2)cs1 was read as DRD3 antagonist 10, DT40 TDP1 no CPT 13µM*, IL-1B inflam inh -12, DRD3 agonist 7 and TDP1 cell CPT 12µM*.
For Cc1sc(N/N=C/c2cc([N+](=O)[O-])ccc2O)nc1-c1ccccc1 the results were DRD3 antagonist -10, DT40 TDP1 no CPT 15µM*, IL-1B inflam inh 7, ClpP mod 1%, DRD3 agonist -4 and TDP1 cell CPT 15µM*.
For COc1cccc(CNc2nc(-c3cccnc3)nc3ccccc23)c1 the results were DRD3 antagonist 9, DT40 TDP1 no CPT inconclusive, IL-1B inflam inh -93*, ClpP mod 4%, DRD3 agonist 4 and TDP1 cell CPT inconclusive.
`COc1ccc(N2C(=O)C(CC(=O)Nc3ccccc3)N(CCC3=CCCCC3)C2=O)cc1` (stereo not drawn) gave DT40 TDP1 no CPT 18µM*, ClpP mod 0%, DRD3 agonist -8 and TDP1 cell CPT 21µM*.
CCS(=O)(=O)c1nc(S(=O)(=O)c2ccc(C)cc2)c(NCc2ccccc2Cl)s1 was read as DT40 TDP1 no CPT 10µM*, ClpP mod -23%, DRD3 agonist -19 and TDP1 cell CPT 16µM*.
`Nc1ccn([C@@H]2O[C@H](CO)[C@@H](O)[C@@H]2O)c(=O)n1` gave DRD3 antagonist 25, DT40 TDP1 no CPT 0.16µM*, IL-1B inflam inh 61, ClpP mod 0%, DRD3 agonist 19 and TDP1 cell CPT 0.12µM*.
COC(=O)C1=C(C)N(c2ccc(Cl)cc2)/C(=C/c2cccs2)C1=O was read as DRD3 antagonist -7, DT40 TDP1 no CPT 13µM*, IL-1B inflam inh 0, ClpP mod -2%, DRD3 agonist 1 and TDP1 cell CPT inconclusive.
For CSc1ccc(Nc2nn(-c3ccc(OC(F)(F)F)cc3)nc2C(C)=O)cc1 the results were DT40 TDP1 no CPT -6%, ClpP mod -30%, DRD3 agonist 12 and TDP1 cell CPT -7%.
For COC(=O)c1cccc2c1-c1ccccc1/C2=N/O the results were DRD3 antagonist 21, DT40 TDP1 no CPT 13µM*, IL-1B inflam inh -22, ClpP mod -17%, DRD3 agonist 4 and TDP1 cell CPT 16µM*.
CC(C)(C)OC(=O)N1CCC(c2c(C(=O)N3CCN(C(=O)c4ccco4)CC3)cnn2-c2cccc(Cl)c2)CC1 was read as DRD3 antagonist -8, DT40 TDP1 no CPT inconclusive, IL-1B inflam inh -17, ClpP mod 0%, DRD3 agonist 4 and TDP1 cell CPT inconclusive.
Cc1ccnc(NC(=O)c2cccc(S(=O)(=O)NCc3ccccc3)c2)c1 was read as DRD3 antagonist 10, DT40 TDP1 no CPT inconclusive, IL-1B inflam inh 5, ClpP mod 1%, DRD3 agonist 4 and TDP1 cell CPT inconclusive.
`COc1cc(C(=O)N(c2ccc(C)c(C)c2)C2C=CS(=O)(=O)C2)cc(OC)c1OC` (stereo not drawn) gave DRD3 antagonist 9, DT40 TDP1 no CPT inconclusive, IL-1B inflam inh -2, ClpP mod -2%, DRD3 agonist 4 and TDP1 cell CPT inconclusive.
For Cc1cc(C)c2nc(NC(=O)C3CSC4(C)CCC(=O)N34)sc2c1 (stereo not drawn) the results were DRD3 antagonist 24, DT40 TDP1 no CPT 3.7µM*, IL-1B inflam inh 0, ClpP mod 1%, DRD3 agonist 3 and TDP1 cell CPT -45%.
`COc1ccc(-c2nnc(NC(=O)CSc3ccccc3)s2)cc1OC` gave DRD3 antagonist -13, DT40 TDP1 no CPT inconclusive, IL-1B inflam inh 5, ClpP mod 22µM*, DRD3 agonist -9 and TDP1 cell CPT -20%.
`COc1ccc(-c2csc3ncnc(N4CCN(S(=O)(=O)c5ccc(C)c(C)c5)CC4)c23)cc1` gave DRD3 antagonist 4, DT40 TDP1 no CPT 18µM*, IL-1B inflam inh 84, DRD3 agonist 5 and TDP1 cell CPT inconclusive.
For Cc1ccc([C@H]2C[C@@H](n3cc(COC(=O)c4ccccc4)nn3)[C@H](O)CN2C(=O)c2cccs2)cc1 the results were DRD3 antagonist 9, DT40 TDP1 no CPT inconclusive, IL-1B inflam inh 19, ClpP mod -2%, DRD3 agonist 4 and TDP1 cell CPT -18%.
Screening NCCn1c(=O)c(CCc2ccccc2)nc2cncnc21 returned DT40 TDP1 no CPT -24% and TDP1 cell CPT -50%.
O=C(NCc1ccco1)/C(=C\c1ccc(F)cc1)NC(=O)c1ccco1 was read as DRD3 antagonist -3, DT40 TDP1 no CPT -2%, IL-1B inflam inh 3, ClpP mod -5%, DRD3 agonist -12 and TDP1 cell CPT 33%.
For CN1CCCC1CCNS(=O)(=O)c1ccc(Br)cc1 (stereo not drawn) the results were DRD3 antagonist 0, DT40 TDP1 no CPT 9.2µM*, IL-1B inflam inh 7, ClpP mod -1%, DRD3 agonist 3 and TDP1 cell CPT inconclusive.
Cc1cc([N+](=O)[O-])nn1Cc1noc(C(=O)NCCc2ccccn2)n1 was read as DRD3 antagonist 11, DT40 TDP1 no CPT 13%, IL-1B inflam inh 19, DRD3 agonist 1 and TDP1 cell CPT -3%.
For Cc1oc(-c2ccc(Cl)cc2)nc1CN1CCC(C(=O)N2CCN(Cc3ccccc3)CC2)CC1 the results were DRD3 antagonist -77*, DT40 TDP1 no CPT inconclusive, IL-1B inflam inh -60*, ClpP mod -2%, DRD3 agonist -6 and TDP1 cell CPT inconclusive.
`COCC(C)NC(=O)c1ccc(CN2CCc3ccccc3C2)cc1` (stereo not drawn) gave DRD3 antagonist -68*, DT40 TDP1 no CPT -7%, IL-1B inflam inh -12, ClpP mod 0%, DRD3 agonist -11 and TDP1 cell CPT -2%.

Source: PubChem
